Data on 175 sequences can be found in publication PMC10668032, “Altered binding affinity of SIX1-Q177R correlates with enhanced WNT5A and WNT pathway effector expression in Wilms tumor”.

Whole data set: some 33,000 sequences, median “e-score” near -0.053, cut for the highest 2% near 0.38. Shown is part of a subset that was picked to be rich in the highest values.

The target of this assay is T1, SIX1 homeodomain (reference allele) (human, UniProt Q15475 108-198).
T1 sequence: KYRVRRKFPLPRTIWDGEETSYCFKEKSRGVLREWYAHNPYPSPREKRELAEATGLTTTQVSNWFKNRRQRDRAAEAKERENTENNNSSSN
As to the kind of experiment: universal protein binding microarray; Universal all-10-mer PBM (8x60K, AMADID 030236), 300 nM GST-tagged protein, Alexa Fluor 488 anti-GST; buffer, salt, pH and temperature not stated (as in Berger); high values mean tight binding. The following applies: protein: ivt; tags: N-terminal GST; dsDNA, one strand shown. In short, it runs like this: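 Homeodomains fused to GST were made by in vitro transcription/translation and measured by anti-GST western blot with a recombinant GST standard curve. At 300 nM final concentration, they were applied in duplicate to universal 'all 10-mer' protein binding microarrays (8×60K format).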
On to AGCAATAC, for which the binding signal is 0.298 ± 0.00343 E-score. The value for ATCATAAT was 0.229 ± 0.0622 E-score; that for ATCCCATA was 0.351 ± 0.0216 E-score. The same measure for ACGTATAT: 0.271 ± 0.065 E-score. The same measure for GTTATACA: 0.151 ± 0.064 E-score. On to ATCTAGCC, for which the binding signal came to 0.18 ± 0.0214 E-score. The value for ATCACGCC was 0.26 ± 0.00476 E-score; that for CCGATGAG was 0.173 ± 0.0124 E-score; that for GATCTTTA was 0.164 ± 0.0165 E-score. ATATCAGG: the binding signal is 0.403 ± 0.0398 E-score.

Turning to ATACGCGG, the binding signal is 0.182 ± 0.0649 E-score. The value for GATACTGA was 0.42285 ± 0.000276 E-score. The same measure for GGATCCCC: 0.419 ± 0.0404 E-score; for ATATGATG: 0.202 ± 0.0156 E-score; for AATCCCAC: 0.158 ± 0.00675 E-score. The value for ATATCGTC was 0.382 ± 0.0428 E-score.

As for CTTGATAC, the binding signal was determined as 0.442 ± 0.0251 E-score. The same measure for GGGGATTA: 0.302 ± 0.0187 E-score.

Consider CGGTAATA, for which the binding signal worked out at 0.23 ± 0.0198 E-score. The value for ATCATGTC was 0.295 ± 0.0201 E-score; that for CGTATAAA was 0.219 ± 0.0801 E-score; that for ATCTGATG was 0.156 ± 0.0564 E-score. The same measure for GCCGGATA: 0.409 ± 0.0137 E-score; for TACCCGCA: 0.161 ± 0.0756 E-score; for CGGATTAA: 0.351 ± 0.0739 E-score.

Consider TCCGATCA, for which the binding signal is 0.212 ± 0.00764 E-score. As for ATGTAATA, the binding signal was found to be 0.208 ± 0.032 E-score. The value for AGATCAAA was 0.188 ± 0.0637 E-score. Take ACCAGGGT: the binding signal worked out at 0.189 ± 0.0407 E-score. In the case of AGCGATCC, the binding signal was found to be 0.356 ± 0.0223 E-score.

For the sequence AATATCCG, the binding signal was 0.317 ± 0.0622 E-score.

CGGATAAG: the binding signal was 0.187 ± 0.0213 E-score. The same measure for TACCGATA: 0.375 ± 0.0115 E-score. As to ACATACCG, the binding signal came to 0.162 ± 0.0512 E-score. The value for ATACCCCA was 0.43 ± 0.00878 E-score; that for AGGGGGGA was 0.206 ± 0.028 E-score. The value for CCAGATCC was 0.332 ± 0.0766 E-score. The value for ATACCATC was 0.384 ± 0.0257 E-score; that for ATACCTAC was 0.385 ± 0.0317 E-score; that for GACCCCGA was 0.162 ± 0.0961 E-score.

As to CCGGATAG, the binding signal is 0.361 ± 0.0142 E-score. As for ATACTTCG, the binding signal was found to be 0.304 ± 0.058 E-score. The value for GCATATAC was 0.227 ± 0.0131 E-score; that for AAACCCGG was 0.163 ± 0.0401 E-score; that for CTCAGATA was 0.31 ± 0.032 E-score.

For CTGATATC, the binding signal stood at 0.465 ± 0.0148 E-score. The same measure for AATATGGA: 0.158 ± 0.0544 E-score; for GTATGCGA: 0.225 ± 0.0379 E-score. The value for GTGTATCA was 0.4623 ± 0.00404 E-score. Consider CCCGGATC, for which the binding signal was 0.45 ± 0.0283 E-score.

For the sequence ATACGATG, the binding signal was 0.277 ± 0.0162 E-score. The value for ATCGGTTC was 0.248 ± 0.0232 E-score; that for GATGAGCC was 0.249 ± 0.0159 E-score.

Take ATAAGGTA: the binding signal was 0.247 ± 0.0353 E-score. The value for CCTATCAG was 0.326 ± 0.00869 E-score; that for ATTGGATA was 0.297 ± 0.05 E-score; that for ATCATCGG was 0.365 ± 0.0324 E-score. GATCCACA: the binding signal turned out to be 0.335 ± 0.0765 E-score. The same measure for ATATACCG: 0.393 ± 0.00521 E-score; for AATATTCC: 0.251 ± 0.0499 E-score.

On to AGACCGGA, for which the binding signal came out at 0.157 ± 0.0691 E-score. The value for TAGATATA was 0.323 ± 0.076 E-score; that for CGCCGATA was 0.376 ± 0.0145 E-score; that for CATATCGC was 0.424 ± 0.0197 E-score. The same measure for GGATAGCC: 0.3501 ± 0.00233 E-score; for GTGATCCA: 0.377 ± 0.0369 E-score. For CGGATTGA, the binding signal was found to be 0.305 ± 0.0268 E-score.

With CGATATAA, the binding signal stood at 0.243 ± 0.0501 E-score. The same measure for CACTGATA: 0.404 ± 0.0311 E-score; for GCAGATCA: 0.369 ± 0.0161 E-score. The value for ACGACACG was 0.156 ± 0.0251 E-score; that for ATCACCGG was 0.291 ± 0.0263 E-score; that for ATCTGGGA was 0.196 ± 0.00724 E-score.

As to ATGAATAC, the binding signal is 0.2845 ± 0.00167 E-score.

For AGGTATAA, the binding signal is 0.242 ± 0.0818 E-score. The same measure for AGGCGTAT: 0.318 ± 0.00622 E-score; for GTGGGATA: 0.348 ± 0.0178 E-score; for CCGGAATA: 0.162 ± 0.00262 E-score. The value for ATACCGAA was 0.329 ± 0.0172 E-score; that for ACCGACAC was 0.2857 ± 0.000453 E-score. The same measure for ATCCCTGA: 0.272 ± 0.0262 E-score; for CGGATCCG: 0.417 ± 0.0204 E-score; for ATCTCCCA: 0.238 ± 0.0314 E-score.

As for CCAGATAC, the binding signal was found to be 0.409 ± 0.0168 E-score. The same measure for CCGCATTA: 0.157 ± 0.0248 E-score; for CCATATAA: 0.155 ± 0.0479 E-score; for TCAGATAA: 0.21 ± 0.0582 E-score. The same measure for ATCATGCG: 0.24 ± 0.02 E-score; for ATAGTATA: 0.29 ± 0.0405 E-score; for TAATATAA: 0.257 ± 0.0514 E-score. Take CATAGATC: the binding signal was determined as 0.249 E-score. The same measure for AGATCGGC: 0.216 ± 0.0174 E-score; for ATATTAGG: 0.257 ± 0.0151 E-score. The same measure for CCGATCGC: 0.212 ± 0.0392 E-score.

Regarding GGATATGA, the binding signal is 0.356 ± 0.0113 E-score. Turning to GGGATACC, the binding signal amounted to 0.455 ± 0.0274 E-score. Regarding AATCCCGA, the binding signal came out at 0.223 ± 0.0516 E-score. The same measure for CGATCTGC: 0.209 ± 0.00856 E-score; for AGGAATCC: 0.197 ± 0.00841 E-score; for CTCGATCC: 0.325 ± 0.0557 E-score. The same measure for ATCGGACA: 0.237 ± 0.0182 E-score. With CATCGATA, the binding signal was 0.308 ± 0.015 E-score. Consider CTCCGATC, for which the binding signal stood at 0.185 ± 0.0542 E-score. The value for GTGATCAA was 0.236 ± 0.0408 E-score; that for GACACTGA was 0.161 ± 0.0506 E-score; that for CTGGATCA was 0.326 ± 0.0378 E-score.

As to AGCCGGTA, the binding signal stood at 0.169 ± 0.00673 E-score. The same measure for AATATCAA: 0.225 ± 0.165 E-score; for GACCCGGC: 0.183 ± 0.012 E-score; for GGTATAAC: 0.301 ± 0.0179 E-score. As for GATCATCA, the binding signal is 0.34 ± 0.00658 E-score. The same measure for AGATATCC: 0.442 ± 0.0272 E-score; for AATCCGGT: 0.252 ± 0.0106 E-score. The same measure for ACATATCC: 0.381 ± 0.0241 E-score. The value for CAGGGATA was 0.328 ± 0.0119 E-score; that for AGATACCA was 0.422 ± 0.0101 E-score. For AGGGATAA, the binding signal is 0.292 ± 0.0171 E-score. The same measure for GCCGATAC: 0.42 ± 0.0113 E-score; for CACACCAG: 0.156 ± 0.0892 E-score; for GCGTATAA: 0.16 ± 0.104 E-score. The value for GATATCGA was 0.42 ± 0.0378 E-score; that for CAGTAGTA was 0.154 ± 0.00593 E-score; that for AATACCGT was 0.318 ± 0.04 E-score.

AACACCGC: the binding signal stood at 0.293 ± 0.041 E-score. The value for AGAGATCG was 0.25548 ± 0.000134 E-score; that for CCGGATAA was 0.299 ± 0.0306 E-score.

Regarding CCGTATCA, the binding signal was determined as 0.486 ± 0.00556 E-score. The value for CTATACCC was 0.369 ± 0.00624 E-score; that for ACGGTATA was 0.309 ± 0.0298 E-score; that for AGACTATA was 0.204 ± 0.0102 E-score.

In the case of CCGCCTGA, the binding signal turned out to be 0.228 ± 0.0274 E-score.

With ACCTGATA, the binding signal was 0.401 ± 0.0362 E-score. The value for CGTGACAC was 0.2472 ± 0.00208 E-score; that for GACACACC was 0.165 ± 0.101 E-score. For the sequence GGCAGATA, the binding signal amounted to 0.216 ± 0.0469 E-score. The value for AATCCGGC was 0.228 ± 0.0229 E-score; that for CTAGGATA was 0.356 ± 0.00923 E-score. The value for GGTTGATA was 0.384 ± 0.0228 E-score. The same measure for GCGGGATA: 0.3486 ± 0.00158 E-score; for GCGGATAC: 0.43 ± 0.00572 E-score; for GATCGTCC: 0.238 ± 0.0474 E-score. Take GATACCGC: the binding signal was determined as 0.461 ± 0.0131 E-score. Consider AGCATGAT, for which the binding signal is 0.2 ± 0.0238 E-score. The value for CCGCGATA was 0.4109 ± 0.00278 E-score; that for ATGCGGTA was 0.265 ± 0.0333 E-score; that for GAGATCGA was 0.271 ± 0.0142 E-score. The value for CGAGACAC was 0.176 ± 0.0324 E-score; that for CGTCTCAA was 0.286 ± 0.0622 E-score.

As for GATCCTTA, the binding signal is 0.342 ± 0.021 E-score. The value for AGATAGGA was 0.175 ± 0.0479 E-score.

In the case of CATCCGCC, the binding signal came to 0.237 ± 0.0769 E-score.

With CTCATACC, the binding signal is 0.171 ± 0.00583 E-score. The value for TATACCAA was 0.347 ± 0.016 E-score; that for AAGATATA was 0.28 ± 0.0929 E-score. The same measure for ATCCTACC: 0.299 ± 0.0201 E-score; for ACTATCTG: 0.178 ± 0.0443 E-score; for ATACACAA: 0.232 ± 0.0214 E-score.

As for GACAGATC, the binding signal was found to be 0.286 ± 0.0143 E-score. With GCGACACC, the binding signal is 0.412 ± 0.0314 E-score. The same measure for GTATTGCA: 0.169 ± 0.0405 E-score; for ACAGATCG: 0.2347 ± 0.00197 E-score. The same measure for CAGGACAC: 0.187 ± 0.0771 E-score; for GATATCCA: 0.452 ± 0.0127 E-score; for ATCCCTCG: 0.337 ± 0.0323 E-score. The same measure for GATACATA: 0.398 ± 0.0255 E-score; for ATACGGAA: 0.218 ± 0.0296 E-score. On to CACTATCA, for which the binding signal stood at 0.276 ± 0.0303 E-score. Turning to CGGATTAC, the binding signal worked out at 0.299 ± 0.00435 E-score. On to AGAGCGAT, for which the binding signal came out at 0.159 ± 0.0536 E-score. The same measure for ATACTATA: 0.371 ± 0.0468 E-score; for TAATACTA: 0.276 ± 0.0717 E-score. As for CGATATCA, the binding signal came to 0.444 ± 0.0437 E-score. The same measure for ATTACCCC: 0.177 ± 0.0101 E-score; for GATCGATC: 0.362 ± 0.0437 E-score; for CTGGGATA: 0.266 ± 0.0214 E-score.
